The record followed here is PubChem BioAssay.

The target of the assay is Calmodulin-1 (Homo sapiens) (UniProt P0DP23). As to the kind of experiment: calcium-bound CALM1 binders on microarrays, profiling panel, artefact control for SMM control-protein annotation, biochemical, small-molecule microarray, Cy5-labelled CALM1, plus calcium (AID 1112).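 Note: score merges spot fluorescence with signal to noise from triplicate slides.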 The conditions noted are these: Cy5-CALM1 binding fluorescence, higher = more signal.
Regarding `CO[C@H]1O[C@H](CO)[C@@H](OC(=O)Nc2ccc3c(c2)OCO3)[C@H](OC(=O)Nc2ccc3c(c2)OCO3)[C@@H]1OC(=O)Nc1ccc2c(c1)OCO2`, the composite z-score was -0.745.
As to `CCOC(=O)C[C@H]1[C@H](OC(=O)c2ccccc2-c2ccccc2)[C@@H](NC(=O)c2ccc3ccccc3c2)c2cc(OCCCO)ccc2N1C(=O)c1ccccc1`, the composite z-score is -0.332.
Under `CC(C)[Si]1(C(C)C)OCc2cc(-c3ccc(-c4ccc(Cl)c(Cl)c4)o3)nc(-c3ccccc3)c21` stands -0.341; under `COc1ccc([C@H]2OC[C@@H]3C[C@H](Cc4ccccc4)C(=O)N32)cc1`, -0.668.
As to `COC(=O)C(CC#Cc1ccc2c(c1)[C@]1(C(=O)N2)[C@H](c2ccc(O)cc2)N2[C@H](c3ccccc3)[C@H](c3ccccc3)OC(=O)[C@H]2[C@@H]1C(=O)NC[C@H](O)c1ccccc1)C(=O)OC`, the composite z-score was -0.102.
With `CC(=O)N1CC2(CC2)CC1c1ccccc1` (stereo not given), the composite z-score is 0.0916.
Under `COc1ccc([Si](C)(C)[C@@H]2[C@@H](CC(=O)N3CCC[C@H]3CO)O[C@]3(C(=O)N(Cc4cccc(N5C(=O)COc6ccccc65)c4)c4ccccc43)[C@H]2C)cc1` stands 0.343.
Take `O=c1cccc(-c2ccc([N+](=O)[O-])cc2)o1`: the composite z-score is -0.389.
The figure for `N[C@@H](Cc1ccccc1)C(=O)NCc1cn(Cc2ccccc2)nn1` is -0.232; for `O=C1C2C=CC(C(O)c3cccc(O)c3)N(Nc3ccc([N+](=O)[O-])cc3)C2C(=O)N1c1ccccc1` (stereo not given) it is 0.219; for `CC(C)c1ccc(NN2C(C(O)c3ccc(F)cc3)C=CC3C(=O)N(c4ccccc4)C(=O)C32)cc1` (stereo not given) it is -0.0298.
Under `C=CC[C@@H](OC(=O)Nc1ccc(SC)cc1)c1ccc(O)c(F)c1` stands -0.776; under `COc1cc2c(cc1O)C(C1CC1)N(C)CC2` (stereo not given), -0.193; under `O=C1CS(=O)(=O)C(c2cccc([N+](=O)[O-])c2)N1c1ccccc1` (stereo not given), -0.177.
With `COC(=O)[C@@H]1N=C(c2ccc(OCCCO)cc2)O[C@@H]1c1ccccc1`, the composite z-score was -0.294.
As for `O=C1NC(=O)C2C1C=CC(C(O)c1ccco1)N2Nc1ccc(Cl)cc1Cl` (stereo not given), the composite z-score is 0.381.
With `COc1ccc([Si](C)(C)[C@@H]2[C@@H](CCO)O[C@]3(C(=O)N(Cc4cccc(NC(=O)[C@H](C)O)c4)c4ccccc43)[C@H]2C)cc1`, the composite z-score is -0.204.
Under `CCCN1C(=O)[C@]2(Cc3ccccc31)N=C(c1ccc(OCCCO)cc1)O[C@@H]2c1ccccc1` stands -0.317; under `CN(C)C(=O)[C@@]1(Cc2ccccc2)N=C(c2ccc(OCCCO)cc2)O[C@H]1c1ccccc1`, 0.972.
With `COCCOC(=O)N1C(=O)[C@@]2(c3cc(C#CC4(O)CCCCCC4)ccc31)[C@H](c1ccc(O)cc1)N1[C@H](c3ccccc3)[C@H](c3ccccc3)OC(=O)[C@H]1[C@@H]2C(=O)N1CCN(c2ncccn2)CC1`, the composite z-score is 0.18.
The figure for `COc1ccc(CCNC(=O)[C@@]2(Cc3ccccc3I)c3ccccc3C(=O)N(C3CCCCC3)[C@H]2c2ccc(CO)cc2)cc1` is 0.609.
Under `CCOC(=O)C=Cc1cccc(C)c1O` stands -0.335; under `C=CCC(OC(C)=O)[C@@H]1[C@@H](N(Cc2ccc(-c3cccc(C(F)(F)F)c3)o2)C(=O)Cc2ccc(OC)cc2)c2cc(OCCCO)ccc2N1C(=O)c1ccc(-c2ccccc2)cc1` (stereo not given in full), -0.341; under `O=C1[C@H]2C=C(I)[C@H](C[C@@H]2OCCOCCO)[C@@]12CO2`, -0.876.
Turning to `C#Cc1cc2ccccc2oc1=O`, the composite z-score was -0.451.
In the case of `O=C(Cc1ccccc1)[C@H]1C2C=CCCC(c3ccccc3)=C2CN1Cc1ccccc1` (stereo not given in full), the composite z-score was -0.354.
The figure for `O=C1O[C@@H](c2ccccc2)[C@@H](c2ccccc2)N2[C@@H](c3ccc(OCCO)cc3)[C@]3(C(=O)Nc4ccc(C#CC5=CCCCC5)cc43)[C@@H](C(=O)NC[C@H](O)c3ccccc3)[C@H]12` is 0.7; for `COc1cc2c(cc1O)C(C1CC1)N(Cc1cccc(OC(F)(F)F)c1)CC2` (stereo not given) it is -0.453.
The figure for `[N-]=[N+]=NCc1ccccc1[C@@H]1OC(c2ccc(OCCCO)cc2)=N[C@]1(CCS(=O)(=O)c1ccccc1)C(=O)O` is 0.0892; for `[N-]=[N+]=NCc1ccccc1[C@H]1OC(c2ccc(OCCCO)cc2)=N[C@@]1(Cc1ccccc1N=[N+]=[N-])C(=O)NCC(O)CO` (stereo not given in full) it is 0.734.
Under `COCCOC(=O)N1C(=O)[C@@]2(c3ccccc31)[C@H](C(=O)NC[C@H](O)c1ccccc1)[C@H]1C(=O)O[C@H](c3ccccc3)[C@H](c3ccccc3)N1[C@@H]2c1ccc(O)cc1` stands -0.522; under `O=C1OCCC/C=C\[C@H]2OC34C=CCN(c5ccc6ccccc6c5)C(=O)[C@H]3N(CCO)C(=O)[C@@H]4C12` (stereo not given in full), 0.903; under `CCOC(=O)C[C@H]1[C@H](OC(=O)Cc2ccc3c(c2)OCO3)[C@@H](NC(=O)c2ccc3ccccc3n2)c2cc(OCCCO)ccc2N1C(=O)c1ccc2ccccc2n1`, -0.0205.
Turning to `CC[C@@H]1C=C(C(=O)O)[C@H](c2ccccc2)N1S(=O)(=O)c1ccc(C)cc1`, the composite z-score is 1.03.
For the molecule `CC(C)N1C(=O)C[C@@](C(=O)O)(c2ccc([N+](=O)[O-])cc2)[C@H]1c1ccc(CO)cc1`, the composite z-score was found to be 0.432.
